Pf growth 96h = inhibits malaria parasite growth, 96 h. P. falciparum luciferase reporter growth, 96 h. AID 504834. hit rate 6.9% among 320,000. Potency, µM (highest dose often 28.7 µM), hits mostly inhibitors
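Parasite growth measured via integrated firefly luciferase reporter in P. falciparum. Infected erythrocytes at 2% hematocrit, 0.05% parasitemia final were treated 96 hours at 37 C under 5% CO2, and luminescence was read.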
AMA1-RON2 inh = disrupts binding of P. falciparum AMA1 to RON2; AlphaScreen AMA1-biotinylated RON2 peptide binding; Potency, µM (highest dose often 58.2 µM), hits mostly inhibitors; hit rate 0.2% among 360,000; further: nearly all actives have a fitted effect of over 45% in size
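AMA1 (3D7) with his tag at 25 nM final met compounds first, then biotinylated RON2 peptide at 25 nM; detection used donor plus acceptor beads, 10 µg/mL apiece, read by AlphaScreen after 30 min at room temperature.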
HCV inhibitor = blocks hepatitis C virus; Potency, µM (top dose mostly 41.8 µM), hits mostly inhibitors; Huh7.5.1 HCVcc-Cre infection, luciferase reporter, 44 h; hit rate 3.4% among 340,000
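Cells (1,000/well) were plated 4 h before compound, then infected with HCVcc-Cre virus (~0.5 moi). After 44 h further culture, infection was read as luciferase luminescence following a 15 min substrate incubation at room temperature.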
AmpC inh no detg = AmpC beta-lactamase inhibition without detergent; AmpC nitrocefin hydrolysis, absorbance 480 nm, 0.0001% Triton; Potency, µM (top dose mostly 57.1 µM), hits mostly inhibitors; hit rate 0.52% among 330,000; AID 485341; further: nearly all actives have a fitted effect of over 20% in size
Target sequence (P00811 whole entry, looked up): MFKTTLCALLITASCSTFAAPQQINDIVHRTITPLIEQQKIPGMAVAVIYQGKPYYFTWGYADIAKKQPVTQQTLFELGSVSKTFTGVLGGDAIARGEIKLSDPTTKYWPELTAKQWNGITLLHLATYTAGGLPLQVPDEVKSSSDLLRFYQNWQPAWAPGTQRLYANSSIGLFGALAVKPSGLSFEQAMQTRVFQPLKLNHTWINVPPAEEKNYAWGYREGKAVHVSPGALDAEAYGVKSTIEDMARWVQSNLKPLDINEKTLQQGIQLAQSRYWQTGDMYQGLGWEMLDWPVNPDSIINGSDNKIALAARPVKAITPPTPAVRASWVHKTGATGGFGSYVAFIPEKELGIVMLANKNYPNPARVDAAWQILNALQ
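20 mM phosphate pH 7.0 + 0.01% (detergent screen) or 0.0001% Triton X-100; 5.3 nM AmpC reagent; cpd preinc 15 min RT; nitrocefin (800 uM stock) to start; A480 q20 s × 4 min; Activity was normalised to no-enzyme and no-compound control wells.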
Pf growth 48h = P. falciparum growth inhibition at 48 hours (one generation); AID 504832; P. falciparum luciferase growth in erythrocytes, 48 h; hit rate 5.9% among 310,000; Potency, µM (titrated, usually from 28.7 µM), hits mostly inhibitors
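Luminescence readout; reporter = integrated firefly luciferase in P. falciparum. RBC culture at 2% hematocrit, 0.1% parasitemia final, 37 C/5% CO2; decreased signal taken as growth inhibition.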
AmpC inh detg = blocks E. coli AmpC beta-lactamase in detergent assay | P00811 | AmpC hydrolysis of nitrocefin, absorbance 480 nm, 0.01% Triton | Potency, µM (titrated, usually from 114 µM), most hits filed as inhibitors | hit rate 0.041% among 370,000 | AID 485294; further: nearly all actives have a fitted effect of over 25% in size
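20 mM phosphate pH 7.0 + 0.01% (detergent screen) or 0.0001% Triton X-100; 5.3 nM AmpC reagent; cpd preinc 15 min RT; nitrocefin (800 uM stock) to start; A480 q20 s × 4 min; Activity was normalised to no-enzyme and no-compound control wells.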
Each line names hits and unclear results; the compound was inactive in the other large screens. The list is not random: actives were taken first. Their share in the collection is about 11%. The call rests on the fitted dose curve; in most records, active means well fitted curve in the direction sought with a large enough effect; inconclusive means small, poorly fitted or top-dose-only effect, or another doubt; inactive means no such curve, though single readings can be large; an effect the other way counts as inactive or inconclusive.

CCn1nc(-c2ccccc2)c(-c2ccccc2)c(C(=O)Nc2ccc(S(N)(=O)=O)cc2)c1=O	none (no result: Pf growth 96h, AMA1-RON2 inh, HCV inhibitor, AmpC inh no detg, Pf growth 48h)
COc1ccccc1/C=C1\SC(=O)N(CCC(=O)N2CCCCC2CCO)C1=O (centres undefined)	Pf growth 96h 9.3µM, Pf growth 48h inconclusive
CCC(C)(C)NC(=O)C(c1ccncc1)N(Cc1ccc(C)cc1)C(=O)c1csnn1 (centres undefined)	Pf growth 96h 4.7µM, HCV inhibitor inconclusive
COc1cc2c(cc1OC)C(C)N(C(=O)c1cc3ccccc3o1)CC2 (centres undefined)	Pf growth 96h inconclusive, HCV inhibitor 10µM, Pf growth 48h inconclusive
CCOc1ccc(-n2c(=O)c3c(C)c(C)sc3n(Cc3cc(=O)n4cc(Cl)ccc4n3)c2=O)cc1	none (no result: Pf growth 96h, AMA1-RON2 inh, HCV inhibitor, AmpC inh no detg, Pf growth 48h)
CN1C2C=C3C(C#N)=C(N)C(C#N)(C#N)[C@@H](c4ccc(Cl)cc4)[C@@H]3C1CC2 (some centres undefined)	Pf growth 96h inconclusive, Pf growth 48h inconclusive
CC1CCN(C(=S)c2cn(Cc3ccccc3F)c3ccccc23)CC1	Pf growth 96h 13µM, HCV inhibitor inconclusive, Pf growth 48h 7.4µM
Cc1cc(-c2csc(NC(=O)c3ccc(=O)n(C)n3)n2)c(C)n1CC1CCCO1 (centres undefined)	Pf growth 96h 7.4µM, HCV inhibitor inconclusive, Pf growth 48h inconclusive
O=C(Cn1c(=O)ccc2cc(S(=O)(=O)N3CCCC3)ccc21)NCc1ccc(F)cc1	none (no result: Pf growth 96h, AMA1-RON2 inh, HCV inhibitor, AmpC inh no detg, Pf growth 48h)
N#Cc1c[nH]n2c(NC3CCCCC3)c(-c3ccccc3F)nc12	none (no result: Pf growth 96h, AMA1-RON2 inh, HCV inhibitor, AmpC inh no detg, Pf growth 48h)
COc1ccc(-c2nc(-c3ccccn3)ncc2S(C)(=O)=O)cc1	AmpC inh detg inconclusive
CCCCN(CC)CCCNC(=O)c1ccc2c(c1)N(Cc1ccc(C)cc1)C(=O)c1ccccc1S2	none (no result: Pf growth 96h, AMA1-RON2 inh, HCV inhibitor, AmpC inh no detg, Pf growth 48h)
CCCCSCCCNC(=O)c1ccc2c(c1)N(CC)C(=O)c1ccccc1S2=O (centres undefined)	Pf growth 48h 13.1µM
CCOc1ccc(N(CC(=O)Nc2cccnc2)S(=O)(=O)c2ccc(C)cc2)cc1	Pf growth 48h 13µM, AmpC inh detg inconclusive
COc1nc(Nc2ccc(C(C)=O)cc2)nc(OC)n1	Pf growth 48h 14.7µM
CCS(=O)(=O)c1c(S(=O)(=O)CC)c2cc(C(C)(C)C)ccn2c1C(=O)c1ccc(F)cc1	none (no result: Pf growth 96h, AMA1-RON2 inh, HCV inhibitor, AmpC inh no detg, Pf growth 48h)
CCC1CCc2sc(C(=O)NCC3CCCO3)cc2C1 (centres undefined)	none
Cc1cc(C)c(/C=C/c2onc(C)c2S(=O)(=O)N2CCC(C(=O)Nc3ccc(Cl)c(C(F)(F)F)c3)CC2)c(C)c1	none (no result: Pf growth 96h, AMA1-RON2 inh, HCV inhibitor, AmpC inh no detg, Pf growth 48h)
COc1cc2c(cc1OC)C(C)N(C(=O)c1cccs1)CC2 (centres undefined)	HCV inhibitor inconclusive
CCOc1cccc(N2CCN(CCNC(=O)Nc3ccc(C)cc3)CC2)c1C	HCV inhibitor 13µM, Pf growth 48h inconclusive
Oc1[nH]c2ccccc2c1N=NC(=S)N1CCOCC1	Pf growth 96h 0.59µM, HCV inhibitor 8.9µM, Pf growth 48h 0.59µM
Cc1ccc(C)c(CN2C(=O)c3ccccc3S(=O)(=O)c3ccc(C(=O)N4CCN(Cc5ccccc5)CC4)cc32)c1	none (no result: Pf growth 96h, AMA1-RON2 inh, HCV inhibitor, AmpC inh no detg, Pf growth 48h)
N#C/C(=C\c1ccccn1)c1ccccn1	Pf growth 96h 8.28µM, HCV inhibitor inconclusive, Pf growth 48h inconclusive
CCCCNC(=O)c1ccc2c(c1)N(CC)C(=O)c1ccccc1S2(=O)=O	Pf growth 96h 1.47µM, HCV inhibitor inconclusive, AmpC inh no detg 44.7µM, AmpC inh detg inconclusive
O=C(c1ccc(-c2ccccc2Cl)o1)N1CCN(S(=O)(=O)c2cccs2)CC1	Pf growth 96h inconclusive, AMA1-RON2 inh inconclusive, HCV inhibitor 14.1µM
O=C1NC2C(=CC(O)C(O)C2O)c2cc3c(c(O)c21)OCO3 (centres undefined)	HCV inhibitor 0.251µM (no result: Pf growth 96h, AmpC inh no detg, Pf growth 48h, AmpC inh detg)
COc1ccc(C(CNC(=O)c2cc3c(s2)CCC(C)C3)N2CCOCC2)cc1 (centres undefined)	Pf growth 96h inconclusive, HCV inhibitor inconclusive, Pf growth 48h 12µM, AmpC inh detg inconclusive
CCc1ccc(NC(=O)c2cnc3scc(C)n3c2=O)cc1	AmpC inh no detg 35.5µM, AmpC inh detg inconclusive
CCS(=O)(=O)C1=NN2C(=N)/C(=C\c3ccc(OS(=O)(=O)c4ccccc4)c(OC)c3)C(=O)N=C2S1	Pf growth 96h 9.28µM, Pf growth 48h inconclusive (no result: AMA1-RON2 inh, HCV inhibitor)
CCC(=O)N(CCC(c1ccco1)C(C)C)Cc1ccccc1 (centres undefined)	Pf growth 96h inconclusive, Pf growth 48h inconclusive
